Assay [1] relates to Wnt5a (protein binding on small-molecule microarray). In words: Wnt5a binders on small-molecule microarray, primary screen, biophysical, 635/667 nm fluorescence (AID 1142).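 Further: fluorescence read at 667 nm with signal to noise per printed feature.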 The conditions noted are these: 635 nm fluorescence, higher = more signal.
Assay [2] can be described thus: cell viability in Huh7 cells, primary screen, cytotoxicity control for HCV replication inhibitor project, CellTiter-Glo luminescence, basal, 48 h (AID 1143).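 Further: Huh7 hepatoma cells carrying a hepatitis C replication reporter with no stimulus; test concentration not given here.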 The conditions noted are these: Huh7 HCV replicon, higher = more signal, called active from +8 up or from −8 down.
The nature of assay [3]: CREB reporter modulators without forskolin, primary screen, cell-based, PC12, CRE-LacZ reporter, unstimulated (AID 1145). Conditions: no forskolin, luminescence, 4.5 h, higher = more signal, called active from +8 up or from −8 down.
Assay [4] can be described thus: CREB reporter modulators under forskolin, primary screen, cell-based, PC12, CRE-LacZ reporter, forskolin-stimulated (AID 1146).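 Further: PC12 cells with 6xCRE LacZ reporter stimulated by forskolin 10 µM; beta-galactosidase reporter signal reflecting CREB driven transcription.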 The conditions noted are these: luminescence, 4.5 h, higher = more signal, called active from +8 up or from −8 down.
Assay [5] deals with Streptavidin (Streptomyces avidinii) (UniProt P22629). In words: streptavidin binders on small-molecule microarray, primary screen, artefact control for SMM compound annotation, biophysical, 635/667 nm fluorescence (AID 1147).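 Further: signal reflects streptavidin binding to arrayed compounds as a control protein.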 Conditions: streptavidin binding, higher = more signal.
Assay [6] in a line: small-molecule binders of probe aInhba, primary screen, biochemical, small-molecule microarray, 635/667 nm fluorescence (AID 1148).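 Further: score merges 667nm spot fluorescence with signal-to-noise for antibody binding to printed compounds.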 The conditions noted are these: higher = more signal.
In assay [7] the target is Torsin-1A (Homo sapiens) (UniProt O14656). In words: torsin A binders from cell lysate, primary screen, small-molecule microarray, wild-type, 635/667 nm (AID 1149). Conditions: COS7 hTOR1A-WT lysate, 635 nm fluorescence, higher = more signal.
For assay [8] the target is unchanged. Put plainly: small-molecule binders of mutant TOR1A in lysate, primary screen, cell lysate, small-molecule microarray, COS7 lysate, 635/667 nm fluorescence (AID 1150).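 Further: score pools 667 nm emission and signal to noise measuring lysate protein binding.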 Conditions: COS7 hTOR1A mutant lysate, 635 nm fluorescence, higher = more signal.
The subject of assay [9] is Sonic hedgehog protein (Shh). Put plainly: small-molecule binders of Shh protein, primary screen, biochemical, small-molecule microarray, 635/667 nm fluorescence (AID 1151).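 Further: Shh protein binding to compounds spotted on small-molecule microarray slides; score combines spot fluorescence intensity with signal-to-noise across triplicate slides.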 The conditions noted are these: small-molecule microarray binding, 635 nm fluorescence; higher = more signal.
A short description of assay [10]: E. coli DRC41 culture turbidity changes, primary screen, E. coli filamentation inducer project, strain DRC41, OD650, 48 h (AID 1152).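 Further: E. coli MC1000 strain DRC41 lacking acrAB efflux pump and sulA.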 Conditions: E. coli DRC41 (acrAB sulA), higher = more signal, called active from +8 up or from −8 down.
Assay [11] in a line: small-molecule binders of probe aLefty1, primary screen, biochemical, small-molecule microarray, 635/667 nm fluorescence (AID 1153).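 Further: score merges spot fluorescence with signal-to-noise ratio from the scanned slide images.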 Conditions: higher = more signal.
Assay [12] can be described thus: PSAC antagonists in infected red cells, primary screen, cell-based, P. falciparum Indochina, OD700, 1 h (AID 1154). The conditions noted are these: P. falciparum Indochina infected RBC osmotic lysis, higher = more signal, called active from +8 up or from −8 down.
The nature of assay [13]: PSAC antagonists in infected red cells, primary screen, cell-based, P. falciparum Indochina, OD700, 2 h (AID 1155).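 Further: lysis reports solute entry through the parasite surface anion channel PSAC; channel blockers reduce lysis of infected cells.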 The conditions noted are these: P. falciparum Indochina infected erythrocytes, osmotic lysis OD700; higher = more signal, called active from +8 up or from −8 down.
Assay [14] is described as follows: osmotic lysis modulators in infected erythrocytes, primary screen, PSAC antagonist project, cell-based, P. falciparum Indochina, OD700, 3 h (AID 1156). Conditions: higher = more signal, called active from +8 up or from −8 down.
The nature of assay [15]: PSAC antagonists in infected red cells, primary screen, cell-based, P. falciparum Indochina, OD700, 18 h (AID 1157). The conditions noted are these: P. falciparum Indochina infected erythrocytes, osmotic lysis OD700, 18 h; higher = more signal, called active from +8 up or from −8 down.
A short description of assay [16]: modulators of S6 phosphorylation in cells, primary screen, cell-based, A549, cytoblot, luminescence, serum-stimulated (AID 1158).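 Further: serum-stimulated A549 lung adenocarcinoma cells; signal is phosphorylated S6 detected by cytoblot immunostaining with HRP secondary.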 The conditions noted are these: A549 phospho-S6 cytoblot, 5 h, higher = more signal.
Assay [17] concerns the target NADPH oxidase 2 (Homo sapiens) (UniProt P04839). Put plainly: NOX2-dependent H2O2 signal modulators, primary screen, NOX inhibitor project, cell-based, HEK293-NOX2, PMA-stimulated, Amplex Red fluorescence (AID 1159). Further: test concentration not given here. Conditions: 45 min, higher = more signal, called active from +8 up or from −8 down.
The target of assay [18] is NADPH oxidase 4 (Homo sapiens) (UniProt Q9NPH5). In words: NOX4-dependent H2O2 signal modulators, primary screen, NOX inhibitor project, cell-based, HEK293-NOX4, tetracycline-induced, Amplex Red fluorescence (AID 1160). The conditions noted are these: 45 min, higher = more signal, called active from +8 up or from −8 down.
Assay [19] concerns the target NADPH oxidase 5 (Homo sapiens) (UniProt Q96PH1). Put plainly: NOX5-dependent H2O2 signal modulators, primary screen, NOX inhibitor project, cell-based, HEK293-NOX5, Amplex Red fluorescence (AID 1161). Conditions: HEK293-NOX5, ionomycin, 45 min, higher = more signal.
Assay [20] can be described thus: A549 cell viability effects, profiling panel, calcein-AM fluorescence, 48 h, basal (AID 1162). Further: test concentration not given here. Conditions: higher = more signal.

Active and inactive are the calls of the source.

Chain of Streptavidin (Streptomyces avidinii) (P22629 whole entry, looked up): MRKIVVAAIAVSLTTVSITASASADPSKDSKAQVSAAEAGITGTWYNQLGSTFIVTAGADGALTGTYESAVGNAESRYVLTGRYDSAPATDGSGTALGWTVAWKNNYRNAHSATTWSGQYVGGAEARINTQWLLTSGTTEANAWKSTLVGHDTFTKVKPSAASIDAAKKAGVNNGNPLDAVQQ
Chain of NADPH oxidase 4 (Homo sapiens) (Q9NPH5 whole entry, looked up): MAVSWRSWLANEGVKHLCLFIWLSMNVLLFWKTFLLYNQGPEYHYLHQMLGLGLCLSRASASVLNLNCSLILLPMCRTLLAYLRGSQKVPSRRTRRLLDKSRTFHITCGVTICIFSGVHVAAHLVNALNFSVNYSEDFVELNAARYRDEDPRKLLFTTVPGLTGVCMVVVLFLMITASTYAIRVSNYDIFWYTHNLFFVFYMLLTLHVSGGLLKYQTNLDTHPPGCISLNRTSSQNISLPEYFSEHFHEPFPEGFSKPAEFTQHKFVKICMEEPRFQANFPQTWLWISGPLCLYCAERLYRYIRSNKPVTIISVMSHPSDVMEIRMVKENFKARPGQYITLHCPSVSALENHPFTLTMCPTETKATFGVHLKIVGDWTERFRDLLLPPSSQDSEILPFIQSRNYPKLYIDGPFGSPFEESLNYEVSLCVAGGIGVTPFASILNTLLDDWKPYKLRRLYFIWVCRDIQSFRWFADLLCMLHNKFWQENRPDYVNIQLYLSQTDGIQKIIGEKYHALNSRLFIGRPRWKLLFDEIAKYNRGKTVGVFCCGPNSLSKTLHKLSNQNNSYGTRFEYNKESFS
Chain of NADPH oxidase 2 (Homo sapiens) (P04839 whole entry, looked up): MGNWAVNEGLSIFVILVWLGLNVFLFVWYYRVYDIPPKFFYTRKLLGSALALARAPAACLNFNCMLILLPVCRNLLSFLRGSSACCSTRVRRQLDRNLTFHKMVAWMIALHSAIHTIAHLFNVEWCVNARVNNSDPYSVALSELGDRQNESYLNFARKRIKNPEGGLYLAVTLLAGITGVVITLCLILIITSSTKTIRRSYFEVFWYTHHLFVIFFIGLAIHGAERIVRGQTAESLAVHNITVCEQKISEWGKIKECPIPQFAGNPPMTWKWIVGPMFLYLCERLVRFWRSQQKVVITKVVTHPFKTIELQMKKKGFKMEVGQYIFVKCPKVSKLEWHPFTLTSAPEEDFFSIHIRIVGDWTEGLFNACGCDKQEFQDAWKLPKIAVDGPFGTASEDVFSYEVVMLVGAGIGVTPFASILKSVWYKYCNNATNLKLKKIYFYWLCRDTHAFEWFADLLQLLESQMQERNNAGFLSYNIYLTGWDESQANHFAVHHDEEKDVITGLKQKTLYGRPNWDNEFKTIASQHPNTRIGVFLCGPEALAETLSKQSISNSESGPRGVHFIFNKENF
Chain of Torsin-1A (Homo sapiens) (O14656 whole entry, looked up): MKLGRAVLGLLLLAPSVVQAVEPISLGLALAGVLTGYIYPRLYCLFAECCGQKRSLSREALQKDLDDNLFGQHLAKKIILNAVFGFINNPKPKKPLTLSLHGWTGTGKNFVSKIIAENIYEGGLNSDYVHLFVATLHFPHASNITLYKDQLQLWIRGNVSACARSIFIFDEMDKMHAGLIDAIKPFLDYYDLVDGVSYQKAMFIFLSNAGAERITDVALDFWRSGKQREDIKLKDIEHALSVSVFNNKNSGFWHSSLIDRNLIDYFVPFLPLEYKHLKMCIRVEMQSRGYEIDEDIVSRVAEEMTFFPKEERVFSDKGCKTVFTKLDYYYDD
Chain of NADPH oxidase 5 (Homo sapiens) (Q96PH1 whole entry, looked up): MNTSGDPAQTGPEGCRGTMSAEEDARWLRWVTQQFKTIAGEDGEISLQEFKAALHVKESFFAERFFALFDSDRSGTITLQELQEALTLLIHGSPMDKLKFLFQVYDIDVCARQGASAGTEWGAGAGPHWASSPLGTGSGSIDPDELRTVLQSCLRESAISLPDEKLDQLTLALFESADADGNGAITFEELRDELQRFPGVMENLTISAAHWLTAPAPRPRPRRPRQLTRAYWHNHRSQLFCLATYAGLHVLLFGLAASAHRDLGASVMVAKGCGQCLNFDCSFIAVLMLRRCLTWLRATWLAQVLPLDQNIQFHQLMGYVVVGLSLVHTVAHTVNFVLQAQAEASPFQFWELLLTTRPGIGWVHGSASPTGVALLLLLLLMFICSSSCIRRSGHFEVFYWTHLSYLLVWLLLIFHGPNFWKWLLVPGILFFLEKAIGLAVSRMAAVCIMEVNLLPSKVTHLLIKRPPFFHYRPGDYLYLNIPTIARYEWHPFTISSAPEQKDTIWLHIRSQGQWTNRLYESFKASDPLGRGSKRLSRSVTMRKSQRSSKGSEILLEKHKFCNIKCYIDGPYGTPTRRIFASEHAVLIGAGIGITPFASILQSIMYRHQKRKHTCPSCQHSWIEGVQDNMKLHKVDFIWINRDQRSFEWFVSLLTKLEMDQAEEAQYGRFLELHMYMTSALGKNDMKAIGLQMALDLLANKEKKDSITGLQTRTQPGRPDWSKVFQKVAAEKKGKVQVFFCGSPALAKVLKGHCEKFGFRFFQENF

With `CN(C)CCCC[C@@H]1NC(=O)[C@@H]2C[C@H](C(=O)NCCCCCNC(=O)CS)[C@H](c3cccc(OCCO)c3)N2C1=O`, the composite z-score in [1] was 0.21; in [5], 0.07; in [6] it was 0.0869; in assay [7], 0.672; in [8], 0.408; in [9], 2.01. The same compound gave a composite z-score in assay [11] of 0.2. For the same compound, the z-score in assay [2] is -5.23 (inactive); in [3], -0.39 (inactive); in assay [4], -1.49 (inactive); in [10] it was 1.97 (inactive); in assay [12], 2.86 (inactive); in assay [13], 0.159 (inactive). Also, the z-score in [14] is -2.96 (inactive); in [15] it was -0.778 (inactive); in assay [16], 2.45; in assay [17], -0.143 (inactive); in [18] it was 0.366 (inactive); in assay [19], 2.19. Also, the z-score in assay [20] is -0.459.

In the case of `COc1ccc([Si](C)(C)[C@H]2[C@H](CC(=O)N3Cc4ccccc4C[C@H]3CO)O[C@@]3(C(=O)N(Cc4cccc(N5C(=O)COc6ccccc65)c4)c4ccccc43)[C@@H]2C)cc1`, the composite z-score in assay [1] is 0.283; in assay [5] it was 0.22; in [6], -0.0986; in assay [7], 0.562; in assay [8] it was 0.212; in [9] it was 2. For the same compound, the composite z-score in [11] is -0.0035. For the same compound, the z-score in [2] was -3.87 (inactive); in assay [3] it was 3.47 (inactive); in assay [4] it was -1.86 (inactive); in [10] it was 0.578 (inactive); in [12] it was 3.46 (inactive); in assay [13] it was 1.76 (inactive). Also, the z-score is 1.69 (inactive) in [14]; 1.04 (inactive) in assay [15]; 0.0515 in assay [16]; -1.37 (inactive) in [17]; -0.307 (inactive) in assay [18]; -2.34 in assay [19]. In [20], the z-score was 0.486.

Take `CO[C@H]1O[C@H](CO)[C@@H](OC(=O)CCc2ccccc2)[C@@H]2OC(=O)[C@H](Cc3ccccc3)C/C=C/C[C@@H](Cc3ccccc3)C(=O)O[C@@H]12`: the composite z-score was -0.221 in assay [1]; -0.804 in assay [5]; -0.179 in assay [6]; 0.0387 in assay [7]; 0.0489 in [8]; -0.214 in assay [9]. This compound registered a composite z-score in [11] of -0.243. Besides, the z-score in assay [2] was -3.09 (inactive); in assay [3] it was -0.552 (inactive); in assay [4] it was -1.18 (inactive); in [10], 2.35 (inactive); in assay [12], 6.07 (inactive); in assay [13], 0.389 (inactive). For the same compound, the z-score in [14] is -1.06 (inactive); in [15], -1.83 (inactive); in assay [16] it was 0.939; in assay [17], 1.59 (inactive); in assay [18], 1.26 (inactive); in assay [19] it was 0.751. For the same compound, in assay [20], the z-score is 1.38.

Regarding `COCCCNC(=O)[C@@]1(Cc2ccccc2CN=[N+]=[N-])COC(c2ccc(OCCCO)cc2)=N1`, the composite z-score in assay [1] amounted to 1.18; in assay [5] it was 0.257; in [6], 0.283; in assay [7], 1.22; in [8], 0.669; in assay [9], 0.13. Moreover, the composite z-score in assay [11] was 0.961. For the same compound, the z-score in assay [2] is -3.41 (inactive); in assay [3], -0.94 (inactive); in assay [4] it was -2.58 (inactive); in [10], 2.58 (inactive); in assay [12], 26.7 (active); in [13], 22 (active). Moreover, the z-score in assay [14] is 3.17 (inactive); in assay [15] it was 3.5 (inactive); in assay [16], 0.989; in assay [17], -2.47 (inactive); in assay [18] it was -1.03 (inactive); in assay [19], -2.89. Moreover, in assay [20], the z-score is 0.395.

For the compound `COC(=O)c1c2oc(c1C(=O)OC)C(=O)N[C@@H](C(C)C)Cn1nncc1C1(CCCCC1)NC(=O)N[C@H](CO)CC2`, the composite z-score in [1] is -0.0906; in assay [5], 0.235; in assay [6], -0.195; in assay [7], 0.217; in [8], -0.422; in [9] it was -0.0256. Further, the composite z-score in assay [11] is -0.235. The z-score in assay [2] was -0.475 (inactive); in assay [3], 1.44 (inactive); in assay [4], -0.575 (inactive); in assay [10], 3.17 (inactive); in [12], 1.05 (inactive); in assay [13], 1.49 (inactive). For the same compound, the z-score was 0.168 (inactive) in [14]; 1.41 (inactive) in [15]; 0.651 in assay [16]; 0.234 (inactive) in assay [17]; 0.991 (inactive) in assay [18]; -0.162 in assay [19]. Moreover, the z-score in [20] is 2.55.

Turning to `O=C1c2ccccc2[C@](Cc2ccccc2I)(C(=O)O)[C@H](c2ccc(CO)cc2)N1Cc1ccccc1Cl`, the composite z-score was determined as 0.0716 in [1]; 0.414 in [5]; 0.112 in assay [6]; 0.252 in assay [7]; 1.01 in assay [8]; 0.0948 in assay [9]. Also, the composite z-score in assay [11] amounted to 0.122. For the same compound, the z-score in assay [2] is -1.86 (inactive); in assay [3], -0.0888 (inactive); in assay [4], -0.873 (inactive); in [10] it was 1.76 (inactive); in [12], 4.07 (inactive); in [13] it was -0.442 (inactive). Moreover, the z-score was 0.477 (inactive) in assay [14]; -1.07 (inactive) in assay [15]; 1.21 in assay [16]; 1.35 (inactive) in assay [17]; 0.57 (inactive) in assay [18]; 2.39 in [19]. Besides, in [20], the z-score was 1.32.

In the case of `CCCCCN1CC=CC23O[C@@H]4/C=C\CCC(C)OC(=O)C4[C@H]2C(=O)N(CCCO)[C@@H]3C1=O` (stereo not given in full), the composite z-score was 0.0429 in assay [1]; -0.67 in assay [5]; -0.245 in assay [6]; 0.26 in [7]; -0.147 in assay [8]; -0.0977 in assay [9]. Also, the composite z-score in [11] is -0.229. Also, the z-score is -1.37 (inactive) in [2]; 0.487 (inactive) in [3]; 0.213 (inactive) in assay [4]; 1.5 (inactive) in assay [10]; -0.404 (inactive) in assay [12]; -0.0816 (inactive) in assay [13]. The z-score in [14] was 0.787 (inactive); in [15] it was 0.281 (inactive); in assay [16] it was 0.0147; in [17], 1.86 (inactive); in assay [18], 0.381 (inactive); in assay [19] it was 2.57. The z-score in [20] was -0.367.

Turning to `C=CCN1C(=O)[C@@]2(O[C@@H](CCn3cc(CCO)nn3)[C@H]([Si](C)(C)c3ccc(OC)cc3)[C@H]2C)c2cc(N3C(=O)c4cccc5cccc3c45)ccc21`, the composite z-score in [1] stood at 0.662; in assay [5], 0.854; in assay [6] it was 0.0377; in assay [7], 0.311; in [8], 0.615; in assay [9], 0.802. Moreover, in assay [11], the composite z-score worked out at 0.0318. The z-score in [2] is -7.17 (inactive); in [3] it was 37.8 (active); in assay [4] it was -3.77 (inactive); in assay [10], 2.05 (inactive); in assay [12] it was 16.4 (active); in assay [13], 3.97 (inactive). The z-score was -0.551 (inactive) in assay [14]; 1.5 (inactive) in assay [15]; 0.905 in assay [16]; 0.576 (inactive) in [17]; 1.11 (inactive) in assay [18]; -0.148 in assay [19]. Further, the z-score in assay [20] is -4.11.

The values above are taken from PubChem BioAssay.
